Compound activity: PubChem, Bradner/Qi Labs at DFCI
Shown is part of a subset that was picked to be rich in hits.
CBX7 inh = blocks human CBX7 binding to H3K27me3 peptide; AlphaScreen His6-CBX7 / biotin-H3K27me3 peptide binding; hits give low values; normalised signal (fraction of DMSO) (concentration not given with the values); 66,000 compounds, 1.1% hits; in the data active = normalised signal below about 0.5
Target sequence (O95931 whole entry, looked up): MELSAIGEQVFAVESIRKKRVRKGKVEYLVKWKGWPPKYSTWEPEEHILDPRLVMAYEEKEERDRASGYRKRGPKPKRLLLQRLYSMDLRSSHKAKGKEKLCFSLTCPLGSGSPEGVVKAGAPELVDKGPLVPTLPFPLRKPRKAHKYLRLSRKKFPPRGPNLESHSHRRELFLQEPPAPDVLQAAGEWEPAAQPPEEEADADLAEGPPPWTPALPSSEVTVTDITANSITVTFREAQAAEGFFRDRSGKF
The depositor's hits bear a star.

How did CCCCn1c(C2CC(=O)N(c3cccc(C(F)(F)F)c3)C2)nc2ccccc21 (stereo not given) do in these assays?
CBX7 inh: 1.1

What do the screens show for `O=C(CN1CCCC1)Nc1c2c(nc3c1CCC3)CCC2`?
CBX7 inh: 0.27*

Results for Cc1ccc(Nc2c(-c3ccccc3)nc3ccc(C)cn23)cc1 ?
CBX7 inh: 1.2

What do the screens show for `O=C(Nc1ccccc1)c1ccc(NC2=NC3CS(=O)(=O)CC3S2)cc1` (stereo not given)?
CBX7 inh: 0.99

Results for CCCN(C(=O)c1ccccn1)C1(C(=O)Nc2c(C)cccc2C)CCCCC1 ?
CBX7 inh: 1

Results for Cc1ccc2nc(-c3cccnc3)c(Nc3ccc4c(c3)OCCO4)n2c1 ?
CBX7 inh: 1

Results for Cc1ccc(-c2nc3cc(C)ccn3c2NC(=O)c2ccccc2)cc1 ?
CBX7 inh: 0.99

How did Cc1ccc(Nc2nc(-c3c(C)nc4ccccn34)cs2)cc1 do in these assays?
CBX7 inh: 0.9

How did CCn1cnc2cc(NCc3cccc(Br)c3)ccc21 do in these assays?
CBX7 inh: 0.45*

Results for CC(C)CCNC(=O)c1ccc2nc(-c3ccco3)c(-c3ccco3)nc2c1 ?
CBX7 inh: 0.66

How did COC(=O)Cc1nc(N2CCN(c3ccccc3)CC2)c2c(C)c(C)sc2n1 do in these assays?
CBX7 inh: 0.94

How did CCOC(=O)c1cnc2c(C)cc(Cl)cc2c1Nc1ccc(N(C)C)cc1 do in these assays?
CBX7 inh: 0.83

How did Cc1cc(=O)oc2c1ccc1occ(Nc3cccc(O)c3)c12 do in these assays?
CBX7 inh: 1

Results for c1ccc(Cc2ccc(Oc3ncnc4sc5c(c34)CCCC5)cc2)cc1 ?
CBX7 inh: 1.3

Results for COc1ccc2c(c1)nc(C)n2Cc1ccccc1 ?
CBX7 inh: 0.97

What do the screens show for `COc1ccc(C(=O)c2cn(Cc3ccc(F)cc3)c3ccccc3c2=O)cc1`?
CBX7 inh: 0.74

Results for O=C(NCc1ccccc1)c1ccc2c(c1)N(Cc1ccccc1)C(=O)c1ccccc1S2 ?
CBX7 inh: 0.79

What do the screens show for `CCOC(=O)c1cnc2ccc(OCC)cc2c1Nc1ccc(F)c(Cl)c1`?
CBX7 inh: 0.4*

What do the screens show for `CN1CCN(CCCNC(=O)CC(C(=O)N2CCc3ccccc32)n2ccnc2)CC1` (stereo not given)?
CBX7 inh: 0.98

Results for Cc1ccc(Nc2nc(-c3ccc(I)cc3)cs2)cc1C ?
CBX7 inh: 0.78

How did O=C1c2ccccc2C(Nc2ccccc2F)N1c1ccccn1 (stereo not given) do in these assays?
CBX7 inh: 1

Results for CCCn1cnc2cc(NCc3ccc(OC)c(OC)c3)ccc21 ?
CBX7 inh: 0.81

How did COc1ccc(-c2c(-c3ccc(OC)cc3O)n[nH]c2C)cc1 do in these assays?
CBX7 inh: 0.66

How did COc1ccc(-n2ccnc2SCC(=O)Nc2ccc(Cl)cc2)cc1 do in these assays?
CBX7 inh: 0.9

What do the screens show for `COc1ccc(N2CCN(c3oc(COc4ccc(Cl)cc4)nc3C#N)CC2)cc1`?
CBX7 inh: 0.56

How did COC(=O)c1ccc(N2C(=O)c3ccc(C(=O)Nc4ccccc4OC)cc3C2=O)cc1 do in these assays?
CBX7 inh: 1.5

Results for CCOC(=O)c1c(C)n(-c2ccc(C)cc2)c2ccc(OCC(O)CN3CCCCC3C)cc12 (stereo not given) ?
CBX7 inh: 1.7

What do the screens show for `CCn1c(C)nc2cc(NC(C)=O)ccc21`?
CBX7 inh: 1

What do the screens show for `COc1cccc(-n2ccnc2SCC(=O)Nc2ccccc2F)c1`?
CBX7 inh: 0.53

Results for COc1ccc(NC(=O)c2ccccc2NC(=O)c2cccc(S(=O)(=O)N3CCCCC3)c2)cc1 ?
CBX7 inh: 0.86

How did Cc1ccc2nc(-c3cccnc3)c(Nc3ccccc3)n2c1 do in these assays?
CBX7 inh: 1.1

What do the screens show for `CCN(CC)CC(=O)Nc1c2c(nc3c1CCC3)CCC2`?
CBX7 inh: 1

Results for CCc1ccc(S(=O)(=O)Nc2ccc3oc4c(c3c2)CC(C(C)(C)C)CC4)cc1 (stereo not given) ?
CBX7 inh: 0.78

Results for Cc1ccc2oc(-c3ccc(Cl)c(NC(=O)c4ccccc4F)c3)nc2c1 ?
CBX7 inh: 1.2

How did CC(C)(C)c1ccc2c(c1)N(CC(=O)NCCCN1CCCCCC1)C(=O)CO2 do in these assays?
CBX7 inh: 1.1

How did CCOC(=O)c1cnc2ccc(OC)cc2c1Nc1ccc(OC)cc1 do in these assays?
CBX7 inh: 0.58

How did c1ccc(COc2ccc(Oc3ncnc4sc5c(c34)CCCC5)cc2)cc1 do in these assays?
CBX7 inh: 1.2

How did Cc1ccc(NC(=O)C2=CCN(S(=O)(=O)c3ccccc3)CC2)cc1 do in these assays?
CBX7 inh: 0.99

How did Cc1ccc(NCC(O)Cn2c3c(c4cc(C)ccc42)CCCC3)c(C)c1 (stereo not given) do in these assays?
CBX7 inh: 0.47*

What do the screens show for `Clc1ccc(-c2cnc(-c3ccncc3)o2)cc1`?
CBX7 inh: 1.1

How did COc1cccc(NC2c3ccccc3C(=O)N2c2ccc(C)cn2)c1 (stereo not given) do in these assays?
CBX7 inh: 0.9

How did Cc1nn(CC(=O)NCCc2c(C)[nH]c3ccc(OCc4ccccc4)cc23)c(C)c1Cl do in these assays?
CBX7 inh: 0.48*

What do the screens show for `O=C1Nc2ccccc2Oc2cc([N+](=O)[O-])cc(Oc3cccc(Cl)c3Cl)c21`?
CBX7 inh: 0.48*

Results for CC1CN(S(=O)(=O)c2ccc(C(=O)Nc3nnc(-c4ccc(F)cc4)o3)cc2)CC(C)O1 (stereo not given) ?
CBX7 inh: 0.012*

What do the screens show for `O=C(Cn1ncc2ccsc2c1=O)NCCc1ccccc1`?
CBX7 inh: 1

What do the screens show for `Cc1oc(-c2ccccc2F)nc1CN1CCC(C(=O)NC2CCCC(C)C2C)CC1` (stereo not given)?
CBX7 inh: 0.93

Results for Cc1ccc(-n2ncc3c(NCc4cccnc4)ncnc32)c(C)c1 ?
CBX7 inh: 1

What do the screens show for `COc1ccc(-n2c(-c3ccc(Cl)cc3)cc3c2CC(C)(C)CC3=O)cc1`?
CBX7 inh: 0.88

Results for O=C(CSc1nccn1-c1ccc(Cl)cc1)Nc1cccc(F)c1 ?
CBX7 inh: 0.7

What do the screens show for `CCCCN(CCCC)S(=O)(=O)c1ccc(C(=O)Nc2nnc(-c3ccccc3Cl)o2)cc1`?
CBX7 inh: 1

Results for c1ccc(Nc2c(-c3ccc(N4CCOCC4)cc3)nc3ccccn23)cc1 ?
CBX7 inh: 1.1

Results for CC1CCN(c2oc(COc3cccc(Cl)c3)nc2C#N)CC1 ?
CBX7 inh: 0.57

How did Cc1ccc(C)c(Cc2c(C)nc3c(C(=O)NCCc4ccccc4)cnn3c2C)c1 do in these assays?
CBX7 inh: 0.86

Results for Cc1[nH]c2ccccc2c1C(c1ccncc1)N1CCOCC1 (stereo not given) ?
CBX7 inh: 1.1

How did CC1CCN(Cc2cc(Cl)c3cccnc3c2O)CC1 do in these assays?
CBX7 inh: 0*

How did CCc1ccc2oc(-c3ccc(NC(=O)c4ccccc4)cc3)nc2c1 do in these assays?
CBX7 inh: 0.85

How did COc1ccc(Nc2cc(C(=O)N3CCCC3)c3ccccc3n2)cc1 do in these assays?
CBX7 inh: 0.95

How did O=C(CN1C(=O)COc2ccc(Cl)cc21)NCc1ccc(F)cc1 do in these assays?
CBX7 inh: 0.42*

Results for COc1ccc(OC)c(NC(=O)c2c(NCc3cccnc3)sc3c2CCCC3)c1 ?
CBX7 inh: 0.6
